The assay relates to iBMDM (immortalised mouse bone-marrow-derived macrophages), LPS-stimulated. As to the kind of experiment: mitochondrial superoxide (MitoSOX fluorescence) fold increase over unstimulated control; higher = more LPS-induced mitochondrial ROS (less inhibition). As to conditions: inhibitor concentration: 500 nM, LPS: 100 ng/ml. The method, boiled down:
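Immortalised mouse bone-marrow-derived macrophages in black 96-well plates were kept in phenol-red-free 1% FCS/DMEM for 20 h, pretreated 30 min with kinase inhibitors (500 nM), loaded with 1 μM MitoSox for 10 min and then given LPS (100 ng/ml). Fluorescence at excitation/emission 510/580 nm was read on a ClarioStar plate reader every 60 min for 4 h, with wells in triplicate. Mitochondrial superoxide is given as fold induction over untreated macrophages, averaged across replicates.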

Values joined by “and” are separate entries in the source; they are usually repeats but may differ in a detail not shown here. Equal entries are not always repeated. Structures can show the parent of a compound that is named as a salt. ± gives the standard deviation of the averaged measurements.

`O=C(/C=C/c1ccc(O)c(O)c1)c1ccc(O)cc1O` [Butein]: the mitochondrial superoxide reads like this: (time after LPS: 1 h) 1.49 ± 0.065; (time after LPS: 2 h) 1.65 ± 0.067; (time after LPS: 4 h) 1.85 ± 0.019.
With `Cc1c(NC(=O)OC[C@@H]2COCCN2)cn2ncnc(Nc3ccc4c(cnn4Cc4cccc(F)c4)c3)c12`, the mitochondrial superoxide reads like this: (time after LPS: 1 h) 1.57 ± 0.034; (time after LPS: 2 h) 1.74 ± 0.077; (time after LPS: 4 h) 1.9 ± 0.045.
On to `CCCCCCCCc1ccc(CCC(N)(CO)CO)cc1` [Fingolimod (FTY720) HCl], for which the mitochondrial superoxide was 1.15 ± 0.043 (time after LPS: 1 h), 1.19 ± 0.071 (time after LPS: 2 h) and 1.31 ± 0.038 (time after LPS: 4 h).
In the same order, the values of `Oc1cccc(-c2nc(N3CCOCC3)c3oc4ncccc4c3n2)c1` are 1.61 ± 0.025, 1.62 ± 0.03 and 1.685 ± 0.012.
With `C[C@@H](Oc1cc(-c2cnn(C3CCNCC3)c2)cnc1N)c1c(Cl)ccc(F)c1Cl`, the mitochondrial superoxide came to 1.39 ± 0.038 (time after LPS: 1 h), 1.5 ± 0.052 (time after LPS: 2 h) and 1.64 ± 0.079 (time after LPS: 4 h).
With `CN1CCN(c2nc(C3=C(c4c[nH]c5ccccc45)C(=O)NC3=O)c3ccccc3n2)CC1` [Sotrastaurin], the mitochondrial superoxide was 1.41 ± 0.015 (time after LPS: 1 h), 1.55 ± 0.039 (time after LPS: 2 h) and 1.749 ± 0.012 (time after LPS: 4 h).
For `Nc1nc(N)c(N=O)c(OCC2CCCCC2)n1`, in that order: 1.17 ± 0.03, 1.25 ± 0.017 and 1.37 ± 0.074.
In the same order, the values of `COc1cc2ncnc(Nc3ccc(Cl)cc3F)c2cc1OC` are 1.12 ± 0.029, 1.24 ± 0.037 and 1.271 ± 0.0046.
On to `COc1ccc(Cl)cc1NC(=O)Nc1cc(C)nc2ccccc12`, for which the mitochondrial superoxide is, setting by setting: (time after LPS: 1 h) 1.42 ± 0.05; (time after LPS: 2 h) 1.55 ± 0.055; (time after LPS: 4 h) 1.652 ± 0.011.
`NC(=O)c1ccc(N(C(N)=O)c2c(F)cccc2F)nc1-c1ccc(F)cc1F`: the mitochondrial superoxide was determined as 1.2 ± 0.026 (time after LPS: 1 h), 1.27 ± 0.087 (time after LPS: 2 h) and 1.327 ± 0.0024 (time after LPS: 4 h).
For `Cc1c(CN2CCN(C(=O)[C@H](C)O)CC2)sc2c(N3CCOCC3)nc(-c3cnc(N)nc3)nc12`, in that order: 1.266 ± 0.011, 1.44 ± 0.057 and 1.5 ± 0.061.
In the same order, the values of `O=C(Nc1c[nH]nc1-c1nc2ccc(CN3CCOCC3)cc2[nH]1)NC1CC1` are 1.34 ± 0.02, 1.42 ± 0.033 and 1.51 ± 0.036.
Regarding `C[C@H](Nc1ncnc2nc[nH]c12)c1cc2cccc(Cl)c2c(=O)n1-c1ccccc1`, the mitochondrial superoxide (time after LPS: 1 h) was 1.09 ± 0.045, the mitochondrial superoxide (time after LPS: 2 h) was found to be 1.2 ± 0.032 and the mitochondrial superoxide (time after LPS: 4 h) stood at 1.31 ± 0.023.
For `Cc1cc(C(=O)NOCCO)c(Nc2ccc(I)cc2F)n(C)c1=O`, in that order: 1.05 ± 0.042, 1.25 ± 0.092 and 1.39 ± 0.073.
With `C#Cc1cccc(Nc2ncnc3cc4c(cc23)OCCOCCOCCO4)c1` [Icotinib], the mitochondrial superoxide by setting is: (time after LPS: 1 h) 1.16 ± 0.036; (time after LPS: 2 h) 1.19 ± 0.021; (time after LPS: 4 h) 1.31 ± 0.02.
With `CCn1cc(-c2ccnc3[nH]c(-c4cccc(CN(C)C)c4)cc23)c(-c2ccc(NC(=O)N(C)C)cc2)n1`, the mitochondrial superoxide (time after LPS: 1 h) worked out at 1.27 ± 0.026, the mitochondrial superoxide (time after LPS: 2 h) was found to be 1.45 ± 0.047 and the mitochondrial superoxide (time after LPS: 4 h) was determined as 1.71 ± 0.16.
`Cc1ncc(-c2ccnc(Nc3ccc(S(C)(=O)=O)cc3)n2)n1C(C)C` yielded a mitochondrial superoxide (time after LPS: 1 h) of 1.36 ± 0.052, a mitochondrial superoxide (time after LPS: 2 h) of 1.46 ± 0.063 and a mitochondrial superoxide (time after LPS: 4 h) of 1.6 ± 0.11.
In turn, `O=C1c2ccc(Nc3ccc(F)cc3F)cc2CCc2ccc(OC[C@H](O)CO)cc21` [Skepinone-L] showed a mitochondrial superoxide (time after LPS: 1 h) of 1.43 ± 0.05, a mitochondrial superoxide (time after LPS: 2 h) of 1.41 ± 0.05 and a mitochondrial superoxide (time after LPS: 4 h) of 1.62 ± 0.049.
Regarding `C[C@@H]1CCN(C(=O)CC#N)C[C@@H]1N(C)c1ncnc2[nH]ccc12`, the mitochondrial superoxide runs as follows: (time after LPS: 1 h) 1.12 and 1.28; (time after LPS: 2 h) 1.21 and 1.4; (time after LPS: 4 h) 1.3 and 1.58.
For `CCS(=O)(=O)Nc1ccc2[nH]c(O)c(C(=Nc3ccc(CN4CCCCC4)cc3)c3ccccc3)c2c1` [Hesperadin], the mitochondrial superoxide is, setting by setting: (time after LPS: 1 h) 1.1 ± 0.02; (time after LPS: 2 h) 1.13 ± 0.031; (time after LPS: 4 h) 1.28 ± 0.046.
In the same order, the values of `C=CC(=O)Nc1cc2c(Nc3ccc(F)c(Cl)c3)ncnc2cc1OCCCN1CCOCC1` [Canertinib (CI-1033)] are 1.59 ± 0.093, 1.55 ± 0.14 and 1.87 ± 0.084.
In the case of `CN1CC[C@H](c2c(O)cc(O)c3c(=O)cc(-c4ccccc4Cl)oc23)[C@H](O)C1` [Flavopiridol HCl], the mitochondrial superoxide (time after LPS: 1 h) stood at 1.31 ± 0.077, the mitochondrial superoxide (time after LPS: 2 h) stood at 1.48 ± 0.088 and the mitochondrial superoxide (time after LPS: 4 h) was found to be 1.71 ± 0.06.
With `COc1cc2nccc(Oc3ccc(NC(=O)Nc4ccc(F)cc4F)c(F)c3)c2cc1OC`, the mitochondrial superoxide reads like this: (time after LPS: 1 h) 1.13 ± 0.036; (time after LPS: 2 h) 1.27 ± 0.071; (time after LPS: 4 h) 1.28 ± 0.13.
With `CC(=O)c1c(C)c2cnc(Nc3ccc(N4CCNCC4)cn3)nc2n(C2CCCC2)c1=O`, the mitochondrial superoxide worked out at 1.45 ± 0.032 (time after LPS: 1 h), 1.45 ± 0.037 (time after LPS: 2 h) and 1.49 ± 0.03 (time after LPS: 4 h).
Regarding `COc1cc(Nc2c(C#N)cnc3cc(OCCCN4CCN(C)CC4)c(OC)cc23)c(Cl)cc1Cl` [Bosutinib (SKI-606)], the mitochondrial superoxide by setting is: (time after LPS: 1 h) 1.58 ± 0.017; (time after LPS: 2 h) 1.66 ± 0.056; (time after LPS: 4 h) 1.81 ± 0.04.
On to `COc1cccc(-c2cc(=O)c3ccccc3o2)c1N`, for which the mitochondrial superoxide reads like this: (time after LPS: 1 h) 1.48 ± 0.098; (time after LPS: 2 h) 1.57 ± 0.021; (time after LPS: 4 h) 1.67 ± 0.04.
Take `Oc1ccc(Nc2nc(-c3ccc(Cl)cc3)cs2)cc1`: the mitochondrial superoxide runs as follows: (time after LPS: 1 h) 1.47 ± 0.039; (time after LPS: 2 h) 1.56 ± 0.01; (time after LPS: 4 h) 1.71 ± 0.11.
As for `Cn1c(Nc2ccc(C(F)(F)F)cc2)nc2cc(Oc3ccnc(-c4ncc(C(F)(F)F)[nH]4)c3)ccc21`, the mitochondrial superoxide (time after LPS: 1 h) came out at 1.13 ± 0.08, the mitochondrial superoxide (time after LPS: 2 h) amounted to 1.2 ± 0.097 and the mitochondrial superoxide (time after LPS: 4 h) was found to be 1.33 ± 0.066.
For `Cc1ccccc1CN1C2=NCCN2C(=O)C2=C1CCN(Cc1ccccc1)C2`, in that order: 1.16 ± 0.042, 1.27 ± 0.036 and 1.34 ± 0.13.
For `CCS(=O)(=O)c1cccc(-c2cc(C(=O)NC3CCN(C)CC3)c(C)c3[nH]c4ncc(C)cc4c23)c1`, the mitochondrial superoxide stood at 1.31 ± 0.05 (time after LPS: 1 h), 1.48 ± 0.079 (time after LPS: 2 h) and 1.64 ± 0.098 (time after LPS: 4 h).
`OCCn1cc(-c2ccc3c(c2)CC/C3=N\O)c(-c2ccncc2)n1`: the mitochondrial superoxide stood at 1.36 ± 0.044 (time after LPS: 1 h), 1.45 ± 0.064 (time after LPS: 2 h) and 1.49 ± 0.02 (time after LPS: 4 h).
Consider `Cn1c(=O)n(-c2ccc(C(C)(C)C#N)cc2)c2c3cc(-c4cnc5ccccc5c4)ccc3ncc21` [BEZ235 (NVP-BEZ235, Dactolisib)], for which the mitochondrial superoxide worked out at 1.47 ± 0.087 (time after LPS: 1 h), 1.47 ± 0.084 (time after LPS: 2 h) and 1.61 ± 0.076 (time after LPS: 4 h).

The record behind these values is the supplement of paper PMC7393113.
